According to PubChem BioAssay AID1565 (Sanford-Burnham Center for Chemical Genomics, 2009):
About 3,200 (1.1%) of roughly 290,000 compounds were called active. The full list was thinned out, with actives kept by preference. Unmarked numbers belong to inactive results. Cut-off read from the data, not from the text of the source: active = inhibition above about 60%; inactive = the rest. Peptide text beside a SMILES is read from it.

target: Phosphoethanolamine/phosphocholine phosphatase (Homo sapiens) (UniProt Q8TCT1); test: PubChem AID 1565; details: recombinant PHOSPHO1, absorbance phosphatase assay; at 13.3 µM; hits give high values
Sequence (Q8TCT1 whole entry, looked up): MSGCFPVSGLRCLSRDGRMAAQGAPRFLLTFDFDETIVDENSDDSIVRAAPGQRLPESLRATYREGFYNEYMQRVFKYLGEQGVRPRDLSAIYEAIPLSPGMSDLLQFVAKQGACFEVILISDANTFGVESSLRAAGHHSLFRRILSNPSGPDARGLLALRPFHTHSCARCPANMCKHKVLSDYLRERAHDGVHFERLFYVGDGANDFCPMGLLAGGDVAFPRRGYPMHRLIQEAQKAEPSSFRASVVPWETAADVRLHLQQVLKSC

| SMILES | inhibition |
| --- | --- |
| CCn1cc(CN2CCC(n3nccc3NC(=O)CCCc3ccccc3)CC2)c(C)n1 | 29% |
| O=C(CSc1nnc(-c2cccs2)n1Cc1ccccc1)N1CCc2ccccc2C1 | 78.3% (active) |
| Oc1ccc(C2Nc3cccc4cccc(c34)N2)cc1 | 14.1% |
| COc1ccc(OCc2n[nH]c(=S)n2N)cc1 | 70.9% (active) |
| Clc1c(OCCCn2ccnc2)ccc2ccccc12 | 13.9% |
| Cc1cc(Cl)c2oc(C(=O)N(C)C(C)c3ccccn3)c(C)c2c1 (stereo not given) | 18.5% |
| CN(C(=O)CCN1C(=O)/C(=C/c2ccccc2F)SC1=S)C1CCS(=O)(=O)C1 (stereo not given) | 52.6% |
| CC(C)C[C@H](NC(=O)N1CC(=O)Nc2ccccc21)C(=O)N[C@H](Cc1ccccc1)C(=O)O | 33.8% |
| CCc1nc2cccnc2n1-c1ccc(C(=O)O)cc1 | 35.1% |
| Cc1ccc2nc(-c3ccc(NC(=O)c4cccnc4)cc3)oc2c1 | 30.4% |
| COc1ccc(OCCC(=O)c2ccc(OC)cc2)cc1 | 20% |
| Cc1ccc(-c2cc(N)on2)cc1 | 1.1% |
| O=c1/c(=C/c2ccc(CNS(=O)(=O)c3ccccc3)o2)sc2n1CCN=2 | 97.8% (active) |
| O=[N+]([O-])c1ccc2c(c1)Nc1nc3ccccc3nc1N2 | 29.5% |
| COC(=O)c1sc(N)c(C(=O)OC)c1COC(=O)CNS(=O)(=O)c1ccc(C)cc1 | 1.7% |
| COc1ccc(C(=O)NNC(=S)NC(=O)c2ccccc2)cc1 | 19.1% |
| COc1ccc(S(=O)(=O)NCC(=O)NC2CC2)cc1OC | 27.6% |
| Cc1cccc(C)c1NC(=O)C(Cl)C(=O)c1ccccc1 (stereo not given) | 20% |
| CC(C)CC(CCc1ccccc1)OS(N)(=O)=O (stereo not given) | 4% |
| Cc1cc(NC(=O)CCC(=O)N(Cc2ccccc2)C(C(=O)NC2CCCC2)c2ccc(C)o2)no1 (stereo not given) | 46.2% |
| O=C(CCN1C(=O)[C@@H]2Cc3ccccc3CN2C1=O)NCCc1ccccc1 | 38.2% |
| O=C(CSc1nc(C2CC2)nc2ccccc12)Nc1cccc(O)c1 | 15.1% |
| CCCCNC(=O)CSc1nc2ccc(NC(=O)CSc3nnc(COc4ccccc4C)n3C)cc2s1 | 74.2% (active) |
| CCOC(=O)c1cc(C(=O)Nc2ccc(S(=O)(=O)Nc3ccc(OC)cc3)cc2)nn1C | 28.7% |

| SMILES | inhibition |
| --- | --- |
| O=C(CN1CCN(C(=O)C2CCCO2)CC1)Nc1c(Cl)cccc1Cl (stereo not given) | 26.3% |
| CC(C)C(=O)NCc1cc(-c2ccc(Cl)cc2)no1 | 32.2% |
| O=C(CSc1nnc(Cc2ccccc2)n1-c1ccccc1)N1CCOCC1 | -9.6% |
| Cc1nc2sc(C(c3ccco3)N3CCOCC3)c(O)n2n1 (stereo not given) | -2.3% |
| Cc1c(CCC(=O)N[C@@H](CC(C)C)C(=O)O)c(=O)oc2c(C)c3oc4c(c3cc12)CCCC4 | 31.6% |
| COCCNC(=O)NC(=O)COC(=O)C1(c2ccc(Cl)cc2)CC1 | 62.9% (active) |
| C/C=C(/C)C(=O)OC1Cc2c(ccc3ccc(=O)oc23)OC1(C)C (stereo not given) | 8.5% |
| O=C(CCc1nnc2ccc(NCc3ccco3)nn12)Nc1cc(F)ccc1F | 19.9% |
| Cn1cc(CN2CCCC(CO)C2)c(-c2ccc(Oc3ccccc3)cc2)n1 (stereo not given) | 39.5% |
| CN(CC(=O)Nc1ccccc1C(F)(F)F)C(=O)Cc1ccccc1F | 18.7% |
| O=C1CCC(C(=O)N2CCC(O)(c3ccccc3)CC2)CN1CCc1ccccc1 (stereo not given) | 51.4% |
| CCOc1cc(N2CCOCC2)c(OCC)cc1NC(=O)COc1cccc2cccnc12 | 23.3% |
| COc1ccc2[nH]c(C(=O)N3CCN(C)CC3)c(C)c2c1 | 18.7% |
| O=C(CNC(=O)c1ccccc1)NCC(=O)OCC(=O)c1ccccc1 (HELM PEPTIDE1{[O=C(c1ccccc1)[*:2]].G.G.[O=C(CO[*:1])c1ccccc1]}$$$$V2.0) | 27.8% |
| S=c1[nH]nc(COc2ccccc2)n1-c1ccccc1 | -11.2% |
| N#Cc1ccccc1-n1c(N)c(C(=O)N2CCCC2)sc1=S | -13.6% |
| CC(C)Oc1ccc(C(CC(=O)N2CCOCC2)C(C)C)cc1 (stereo not given) | 52.2% |
| S=c1[nH]nc(-c2cccs2)n1/N=C/c1cccs1 | 56.2% |
| NC(=O)c1c(NC(=O)CSc2nnc(-c3ccco3)n2N)sc2c1CCCC2 | 103% (active) |
| CC(C)(C)SCCSC1=CC(=O)CC(c2ccccc2)C1 (stereo not given) | 14.1% |
| Cc1nc([N+](=O)[O-])nn1C12CC3CC(CC(Br)(C3)C1)C2 | 93% (active) |
| Cc1cc(/C=N/Nc2ccc([N+](=O)[O-])cn2)c(C)n1-c1cccc(C(=O)O)c1 | 15.9% |
| Cn1cc(CNC(=O)c2ccc(OC3CCN(Cc4ccccn4)CC3)cc2)cn1 | 69% (active) |
| CCOC(=O)c1c(N)sc(C(C)=O)c1C | 33% |

| SMILES | inhibition |
| --- | --- |
| Cc1ccc(Nc2nc(N3CCOCC3)nc(N3CCOCC3)n2)cc1Cl | 6.9% |
| CCc1ccc(OCC2c3cc(OC)c(OC)cc3CCN2C(C)=O)cc1 (stereo not given) | 42% |
| COCCCC1CCN(C(=O)C2CCC(=O)N(C3CCCCCC3)C2)CC1 (stereo not given) | 26.5% |
| Cc1nc2ccc(C(=O)N3CCN(c4ccccc4)CC3)cc2s1 | -38.4% |
| COc1ccc(-c2nnc(SC(=O)N3c4ccccc4Sc4ccccc43)o2)cc1 | 81.1% (active) |
| CCOc1cc(C(=S)N2CCOCC2)ccc1O | 96.3% (active) |
| CNC(=O)C1CCN(S(=O)(=O)c2c(C)noc2/C=C/c2cccc(C)c2)CC1 | 34.4% |
| CCn1c(SCC(=O)NCC2CCCO2)nc2cc(S(=O)(=O)N3CCCCC3)ccc21 (stereo not given) | 14.5% |
| O=C1NC(c2ccncc2)Nc2sc3c(c21)CCCC3 (stereo not given) | 97.6% (active) |
| O=c1[nH]c(CSc2ncc(-c3ccc(F)cc3)n2Cc2ccco2)nc2ccccc12 | 67.4% (active) |
| O=S(=O)(Cc1cc(Cl)nc(-c2cccnc2)n1)c1ccccc1 | 17.6% |
| C/C(=N/NC(=O)c1ccc(NC(=O)c2ccc(F)cc2)cc1)c1ccccc1 | -99% |
| COc1ccc(CCNC(=O)C2CCCN2C(=O)Nc2ccccc2)cc1OC (stereo not given) | 23.5% |
| CC1CCN(C(=O)Cn2nnnc2CN2CCOCC2)CC1 | 47.5% |
| Cc1cccc(N=C2NN=C(c3c[nH]c4ccccc34)CS2)c1 | -2% |
| C=CCN1CN(S(=O)(=O)c2ccc(OC)cc2)c2nc3ccccc3nc21 | 4.7% |
| COc1cccc(NC(=O)CCNS(=O)(=O)c2ccc3c(c2)oc(=O)n3C)c1 | 59.6% |
| Cc1ccc(S(=O)(=O)N2CCN=C2SCc2c(F)cccc2Cl)cc1 | 22.6% |
| COc1ccc(C(=O)N2CCCN(C)CC2)c(OC)c1 | -0.8% |
| CCOc1ccc(CN2CCC(n3nccc3NC(=O)C3CC3)CC2)cc1CO | 12.7% |
| CSc1ncccc1C(=O)NCc1ccccc1Cl | 44.9% |
| O=C(CN(C(=O)c1csnn1)c1ccc(Br)cc1)NC1CCCC1 | 26.9% |
| O=C(CSc1nnc(-c2cccnc2)n1CCc1ccccc1)NCc1ccccc1 | 1.5% |
| Cn1c(-c2ccc(F)cc2)cnc1SCC(=O)NNC(=O)Cc1ccccc1 | 10.2% |

| SMILES | inhibition |
| --- | --- |
| CCCOC1CCCN(Cc2cn(C)nc2-c2ccccc2F)C1 (stereo not given) | 60.1% (active) |
| CC(=O)OCCN(CCCn1c(-c2ccncc2)nc2ccccc21)c1nc(-c2ccc(C)cc2)cs1 | 20.2% |
| COCCNC(=O)c1ccc2nc(Cc3ccc(OC)c(OC)c3)oc2c1 | -8.2% |
| C/C(=C\c1ccco1)C1Nc2cccc3cccc(c23)N1 | 94% (active) |
| CC(C)[C@H](NC(=O)N1CCn2c1nc1ccccc12)C(=O)NC1CC1 | 46.9% |
| CCOc1ccc(/C(O)=C2\C(=O)C(=O)N(c3ccc(OC)cc3)C2c2ccccc2[N+](=O)[O-])cc1 (stereo not given) | 60.8% (active) |
| CN(CCc1ccccn1)C(=O)c1ccc(OC2CCN(Cc3ccccn3)CC2)cc1 | 17% |
| COc1cccc(NC(=O)CCc2nnc3ccc(N4CCC(C)CC4)nn23)c1 | -8.3% |
| Cc1[nH]c(C)c(S(=O)(=O)N2CCN(c3cccc(C(F)(F)F)c3)CC2)c1C(=O)N1CCCC1 | 12.1% |
| Cn1c(-c2sc3cc(C(F)(F)F)cnc3c2-c2ccccc2)n[nH]c1=S | 96.2% (active) |
| CCc1ccc(NC(=O)CSc2nc3ccccc3c(=O)n2CCN2CCOCC2)cc1 | 2.3% |
| Nc1nc(-c2ccccc2)cc(-c2ccccc2)n1 | 19.2% |
| COc1cc(Cl)c(C)cc1NC(=O)CSc1nnc(-c2cccnc2)n1Cc1ccco1 | 28.9% |
| COc1cccc(CNC(=O)C2CCCN(c3ncnc4c3nc3n4CCCCC3)C2)c1 (stereo not given) | -55.9% |
| COc1ccc(CNC(=O)COc2cccnc2[N+](=O)[O-])cc1 | 39.9% |
| CCn1c(SCC(=O)c2ccc(Cl)s2)nnc1-c1cccs1 | 31.9% |
| COc1ccc(NS(=O)(=O)c2ccc3oc(SCC(N)=O)nc3c2)cc1 | 6.3% |
| Cc1ccc(OCC(=O)NC(C)c2ccccc2)cc1C (stereo not given) | -16.6% |
| COc1cccc(C(=O)N/N=C(\C)c2cccc(NC(=O)c3ccc(F)cc3)c2)c1OC | 65.8% (active) |
| O=C(NCCN1CCCC(O)C1)c1cc(COc2c(F)cccc2F)on1 (stereo not given) | 54.7% |
| CCCn1c(C2CCCN2c2nc(-c3ccc(OC)cc3)cs2)nc2ccccc21 (stereo not given) | -1.7% |
| CC1CCN(C(=S)NC(=O)c2ccccc2Br)CC1 | 17.4% |
| Cc1cc(=O)[nH]c(SCC(N)=O)c1C#N | -7.4% |
